Compound activity deposited in PubChem BioAssay by Broad Institute.
The sample as a whole holds a higher share of hits than the screen did.
DUX4 inh: DUX4-mediated transcription inhibition. 293T-iDUX4 ZSCAN4-Gaussia luciferase reporter, 24 h; hits give low values. 37,000 compounds, 0.8% hits. activity change, negative = inhibition, % (no concentration beside the values). AID 1224904;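 active means mean inhibition of at least 10% in the main channel, exceeding the control channel by a set limit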
Hits are given with their value; ! = repeats disagree.

For CNC(=O)C[C@@H]1CC[C@H]2[C@H](COc3ccc(NC(=O)NCc4ccccc4)cc3C(=O)N2C)O1 the results were DUX4 inh inactive.
O=C(C1CCOCC1)N1CC2(C1)[C@H](c1ccccc1)[C@@H](CO)N2Cc1ccc(Cl)cc1 was read as DUX4 inh inactive.
For O=C(CN1CCOCC1)NC[C@@H]1N[C@@H](CO)[C@H]1c1ccc(-c2ccccc2)cc1 the results were DUX4 inh inactive.
`Cc1ccccc1S(=O)(=O)N1C[C@@H]2N[C@H](C1)C2c1ccc(-c2ccc(C#N)cc2)cc1` (stereo partly drawn) gave DUX4 inh -68.8!.
`CCN1CC(=O)N2[C@H](C1)[C@H](c1ccc(-c3ccccc3F)cc1)[C@@H]2CO` gave DUX4 inh inactive.
Screening CCCC(=O)N1CCC2(CC1)CN(Cc1ccncc1)[C@@H](CO)c1[nH]c3cc(OC)ccc3c12 returned DUX4 inh inactive.
C[C@@H]1CN([C@@H](C)CO)C(=O)c2c(c3ccccc3n2C)-c2ccccc2CO[C@@H]1CN(C)Cc1ccc(C(F)(F)F)cc1 was read as DUX4 inh -27.
CCCNC(=O)C[C@@H]1C[C@@H]2c3cc(NS(=O)(=O)c4ccc(F)cc4)ccc3O[C@@H]2[C@H](CO)O1 was read as DUX4 inh inactive.
Screening CNC(=O)C[C@H]1CC[C@@H]2[C@H](COc3ccc(NC(=O)c4cccc(OC)c4)cc3C(=O)N2C)O1 returned DUX4 inh inactive.
Screening O=C(c1ccccc1)N1CC[C@@H]2[C@H](CO)Nc3ccc(C#Cc4cccc(F)c4)cc3[C@@H]21 returned DUX4 inh -40.
For O=C(C1CCC1)N1CC2(C1)[C@H](c1ccccc1)[C@H](CO)N2C(=O)c1ccccn1 the results were DUX4 inh inactive.
Screening Cc1ccc(S(=O)(=O)N2CC[C@@H]3[C@H]2c2cc(C#Cc4cccc(F)c4)ccc2N[C@@H]3CO)cc1 returned DUX4 inh inactive.
Screening Cc1cccc(S(=O)(=O)N(C)C[C@@H]2OCc3ccccc3-c3c(n(C)c4ccccc34)C(=O)N([C@@H](C)CO)C[C@H]2C)c1 returned DUX4 inh -53.
Cc1noc(C)c1NC(=O)N(C)C[C@@H]1OCCCC[C@@H](C)Oc2ccc(N(C)C)cc2C(=O)N([C@H](C)CO)C[C@@H]1C was read as DUX4 inh inactive.
For COc1ccc(CN2CC3(C2)CN(C(=O)Nc2ccc(F)cc2)[C@@H](CO)c2[nH]c4cc(OC)ccc4c23)cc1 the results were DUX4 inh -39.
For COc1ccc2c3c([nH]c2c1)[C@@H](CO)N(Cc1ccncc1)CC31CN(S(C)(=O)=O)C1 the results were DUX4 inh inactive.
For C[C@H](CO)N1C[C@H](C)[C@@H](CN(C)S(=O)(=O)c2ccc(F)cc2)OCc2ccccc2-c2c(n(C)c3ccccc23)C1=O the results were DUX4 inh inactive.
For C[C@@H]1CN([C@H](C)CO)C(=O)c2c(c3ccccc3n2C)-c2ccccc2CO[C@H]1CN(C)Cc1ccccc1C(F)(F)F the results were DUX4 inh -48.8.
COc1ccc2c3c([nH]c2c1)[C@H](CO)N(C(=O)Nc1ccc(F)cc1)CC31CN(S(C)(=O)=O)C1 was read as DUX4 inh inactive.
For O=C(c1ccc2c(c1)OCO2)N1CC[C@@H]2[C@H]1c1cc(-c3ccccc3)ccc1N[C@@H]2CO the results were DUX4 inh inactive.
For Cc1ccccc1S(=O)(=O)NCC[C@@H]1CC[C@@H](NC(=O)Nc2cccc(F)c2)[C@@H](CO)O1 the results were DUX4 inh inactive.
For CC(=O)N1CCCCN2[C@@H](CO)[C@H](c3ccc(C#Cc4ccccc4F)cc3)[C@@H]2C1 the results were DUX4 inh inactive.
For CNC[C@H]1Oc2ncc(-c3cncnc3)cc2C(=O)N([C@@H](C)CO)C[C@H]1C the results were DUX4 inh inactive.
`C[C@H](CO)N1C[C@H](C)[C@@H](CN(C)C(=O)Nc2ccc3c(c2)OCO3)Oc2c(NC(=O)Cc3cn(C)c4ccccc34)cccc2C1=O` gave DUX4 inh inactive.
COc1ccc2c3c(n(C)c2c1)[C@H](CO)N(C(=O)CN(C)C)CC31CCN(C(=O)NC(C)C)CC1 was read as DUX4 inh inactive.
For OC[C@H]1[C@H](c2ccc(C#Cc3ccccc3F)cc2)[C@@H]2CN(Cc3cncnc3)CCCCN12 the results were DUX4 inh inactive.
For CO[C@H](CN(C)S(=O)(=O)c1ccc(F)cc1)[C@@H](C)CN([C@@H](C)CO)S(=O)(=O)c1cccc(Cl)c1 the results were DUX4 inh inactive.
For COc1ccc(CN2CC3(CCN(C(=O)c4ccccc4)CC3)c3c([nH]c4cc(OC)ccc34)[C@@H]2CO)cc1 the results were DUX4 inh inactive.
Screening Cc1ccccc1S(=O)(=O)N1[C@@H]2CNC[C@H]1C2c1ccc(-c2cccc(C#N)c2)cc1 (stereo partly drawn) returned DUX4 inh inactive.
For CC(=O)N1CC(=O)N2[C@H](CO)[C@H](c3ccc(C#Cc4cccnc4)cc3)[C@H]2C1 the results were DUX4 inh -20.3.
Screening O=C(C[C@H]1CC[C@H]2NC[C@H](O)COC[C@@H]2O1)NCCc1ccccc1 returned DUX4 inh inactive.
`COc1ccc2c3c([nH]c2c1)[C@H](CO)N(Cc1ccc(F)cc1)CC31CN(C(C)=O)C1` gave DUX4 inh inactive.
`O=C(c1ccncc1)N1C[C@@H]2N[C@H](C1)C2c1ccc(-c2ccncc2)cc1` (stereo partly drawn) gave DUX4 inh inactive.
For C[C@@H]1CN([C@H](C)CO)C(=O)c2ccccc2-c2ccccc2CO[C@@H]1CN(C)S(=O)(=O)c1cccc(F)c1 the results were DUX4 inh inactive.
For COc1ccc2c3c(n(C)c2c1)[C@@H](CO)NCC31CN(Cc2ccc(-c3ccccn3)cc2)C1 the results were DUX4 inh inactive.
O=C(c1cccnc1)N1CC2(C1)[C@H](c1ccccc1)[C@@H](CO)N2Cc1ccccc1 was read as DUX4 inh inactive.
COc1ccccc1CN1CC2(C1)[C@@H](c1ccccc1)[C@@H](CO)N2Cc1ccccc1 was read as DUX4 inh -54.8.
`O=C(NC[C@@H]1N[C@@H](CO)[C@@H]1c1ccc(-c2ccccc2F)cc1)c1ccccn1` gave DUX4 inh inactive.
CCCNC(=O)N1CC2(C1)[C@@H](c1ccccc1)[C@H](CO)N2C(=O)C1CCC1 was read as DUX4 inh inactive.
`Cc1ccc(CN2CC(=O)N3[C@H](C2)[C@H](c2ccc(-c4ccccc4F)cc2)[C@@H]3CO)cc1` gave DUX4 inh inactive.
Screening O=C(C[C@H]1CC[C@H]2[C@@H](COC[C@H](O)CN2CC2CCCCC2)O1)NCc1ccc(Cl)cc1 returned DUX4 inh inactive.
CC(C)[C@@H]1CC=CC[C@H](C)Oc2ccccc2C(=O)N(C)[C@@H](C)C(=O)N1 (mixture of isomers) was read as DUX4 inh inactive.
Screening O=C(C[C@H]1C[C@@H]2c3cc(NC(=O)c4ccc5c(c4)OCO5)ccc3O[C@@H]2[C@H](CO)O1)NCCc1ccccc1 returned DUX4 inh inactive.
For CCCC(=O)N1CC2(C1)CN(Cc1ccc(Cl)cc1)[C@H](CO)c1[nH]c3cc(OC)ccc3c12 the results were DUX4 inh -80.
